High-throughput results as filed in PubChem.
An excerpt weighted towards active compounds, which were near 1.6% of everything screened.
KCNQ2 enhance = potentiators of rat KCNQ2 potassium channel | B-score at 10 µM | AID 2239, 2010 | CHO-K1 KCNQ2, FluxOR thallium flux fluorescence; stronger effect = higher value | 310,000 tested, 0.54% active;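 active = fluorescence ratio B-score at least 3 SD of library B-scores, with initial fluorescence B-score within 3 of them, cut at about 5.3 in these data; same plate scores as AID 2156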;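 note: B-score of peak minus minimum over baseline fluorescence ratio after K+ and Tl+ stimulus; positive B-score means potentiation of KCNQ2 with more thallium influx and brighter signal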
Target sequence (O88943 whole entry, looked up): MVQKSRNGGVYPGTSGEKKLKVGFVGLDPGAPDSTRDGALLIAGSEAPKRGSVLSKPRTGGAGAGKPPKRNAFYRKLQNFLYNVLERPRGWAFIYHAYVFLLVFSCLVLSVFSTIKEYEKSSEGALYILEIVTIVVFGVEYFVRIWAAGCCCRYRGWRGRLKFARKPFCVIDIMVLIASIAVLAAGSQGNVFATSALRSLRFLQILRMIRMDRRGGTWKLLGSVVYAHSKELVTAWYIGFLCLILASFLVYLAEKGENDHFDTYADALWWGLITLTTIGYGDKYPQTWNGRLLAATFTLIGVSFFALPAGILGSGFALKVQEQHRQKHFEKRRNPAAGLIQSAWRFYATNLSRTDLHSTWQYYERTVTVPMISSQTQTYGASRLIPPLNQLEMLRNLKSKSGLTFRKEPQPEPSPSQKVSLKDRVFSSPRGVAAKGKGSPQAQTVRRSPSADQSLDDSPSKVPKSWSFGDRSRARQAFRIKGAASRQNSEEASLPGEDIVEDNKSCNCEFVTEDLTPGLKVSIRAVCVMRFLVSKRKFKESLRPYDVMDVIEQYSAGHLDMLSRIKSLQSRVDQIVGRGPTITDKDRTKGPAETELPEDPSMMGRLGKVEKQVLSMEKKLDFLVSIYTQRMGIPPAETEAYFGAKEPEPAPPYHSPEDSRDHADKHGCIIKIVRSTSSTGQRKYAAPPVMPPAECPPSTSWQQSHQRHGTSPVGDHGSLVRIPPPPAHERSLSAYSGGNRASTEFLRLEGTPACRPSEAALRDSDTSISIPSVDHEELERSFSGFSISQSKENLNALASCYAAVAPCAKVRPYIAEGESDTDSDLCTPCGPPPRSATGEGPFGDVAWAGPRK
KCNQ2 inh = rat KCNQ2 potassium channel inhibitors, primary screen, cell-based, CHO-K1, FluxOR thallium flux, B-score; Potassium voltage-gated channel subfamily KQT member 2 (Rattus norvegicus), O88943; 20 min; stronger effect = lower value; B-score at 10 µM; 310,000 tested, 1.1% active; AID 2156, 2009;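 active = fluorescence ratio B-score at most minus 3 library SDs, with starting brightness B-score within 2 library SDs, cut at about -5.5 in these data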
KCNQ2 block conf = rat KCNQ2 potassium channel inhibitors, confirmation, cell-based, thallium flux; 1,000 tested, 57% active; KCNQ2-expressing cells, inhibition; stronger effect = lower value; shares compounds with KCNQ2 inh; AID 493025, 2011; activity change, negative = inhibition, % at 10 µM;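 note: 0% = vehicle wells and values are ratio percent relative to vehicle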
KCNQ1 spec = human KCNQ1 channel inhibition, counter-screen for KCNQ2 inhibitor project, cell-based, FluxOR thallium flux. AID 493026, 2011. 1,000 tested, 15% active. shares compounds with KCNQ2 inh. KCNQ1-expressing cells, FluxOR thallium flux fluorescence; stronger effect = lower value. activity change, negative = inhibition, % at 10 µM;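 active = activity change at least 3 SD of negative controls below their mean in both duplicate wells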;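 note: CHO cells stably transfected with KCNQ1 and depolarized by potassium stimulus; peak minus minimum fluorescence over baseline after thallium addition; 0% = vehicle negative control and -100% = blank without thallium stimulus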
CHO Tl ctr = thallium flux change in parental CHO cells, counter-screen for KCNQ2 inhibitor project; shares compounds with KCNQ2 inh; stronger effect = lower value; activity change, % at 10 µM; 1,000 tested, 14% active;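 note: 0% = vehicle negative controls with stimulus buffer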
KCNQ2 patch conf = rat KCNQ2 channel inhibitors, confirmation, cell-based, automated patch clamp, single concentration; shares compounds with KCNQ2 inh; 550 tested, 49% active; KCNQ2-expressing cells, automated patch clamp current; calls only at 10 µM
Kir21 confirm = mouse Kir2.1 channel blockers, retest, confirmation, cell-based, FluxOR thallium flux, duplicate; shares compounds with KCNQ2 enhance; Tl flux remaining, % of negative control (stronger effect = lower value), % at 10 µM; Kir2.1-expressing cells, FluxOR thallium flux fluorescence; stronger effect = lower value; 2,300 tested, 41% active; AID 2032, 2009;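 active = Primary-screen hit whose thallium flux fell at least 3 control SD below untreated wells in both duplicates, with normal baseline fluorescence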;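 note: 0% = blank wells without stimulus and 100% = stimulated no-compound controls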
HEK293 ctr = parental HEK293 activity in Kir2.1 inhibitor counter-screen | parental HEK293 cells, FluxOR thallium flux fluorescence; 0% = unstimulated blank wells | FluxOR signal as % of negative control (100 = no effect), % at 10 µM | shares compounds with KCNQ2 enhance | 2,300 tested, 19% active;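 active = dye signal at least 3 control SD above or below untreated wells in both duplicates, raw fluorescence within 3, either direction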;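 note: percent is based on the flux ratio of peak minus minimum fluorescence over baseline F0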
* = called active by the depositor; i = inactive; · = no result given; + = active, no number. Unless noted, the rule behind the calls is not given here.

SMILES | KCNQ2 enhance | KCNQ2 inh | KCNQ2 block conf | KCNQ1 spec | CHO Tl ctr | Kir21 confirm | HEK293 ctr | others
CCCS(=O)(=O)c1nc(S(=O)(=O)c2ccc(C)cc2)c(N2CCN(CCO)CC2)s1 | 2.74 | i | · | · | · | · | ·
CCn1c(N2CCN(S(=O)(=O)c3ccccc3C(F)(F)F)CC2)nc2ccccc21 | · | i | · | · | · | · | ·
COc1cc(CNCCc2ccccc2)cc(Cl)c1OCc1ccccc1 | -7.22 | -7.22* | i | i | i | 31.0%* | i
COc1ccc(Oc2c(-c3ccc(O)cc3O)n[nH]c2C)cc1 | · | i | · | · | · | 61.0%* | i
c1ccc(CCNc2ccnc3cc4ccccc4cc23)cc1 | 0.82 | i | · | · | · | i | i
CCOC(=O)c1c(CN2CCOCC2)n(-c2ccccc2)c2cc(Br)c(OC)cc12 | · | i | · | · | · | · | ·
CCCn1c(NCc2c[nH]c3ccccc23)nc2ccccc21 | -7.94 | -7.94* | -27.5%* | i | i | 42.5%* | i | KCNQ2 patch conf=+
CCCCCn1c(N2CCOCC2)nc2c1c(=O)n(CC(N)=O)c(=O)n2C | · | i | · | · | · | · | ·
Cc1ccc2c(c1)c1c3n2CCN(C(=O)CCl)C3CCC1 (configuration not stated) | · | i | · | · | · | i | i
O=C(Nc1cccc(Cl)c1)c1cc(S(=O)(=O)N2CCOCC2)cs1 | · | i | · | · | · | · | ·
C/C(=N\NC(=O)c1cccc(S(=O)(=O)N2CCOCC2)c1)c1cc2ccccc2o1 | 0.02 | i | · | · | · | · | ·
O=C(/C=C/c1cc(Br)ccc1O)c1ccco1 | -7.68 | -7.68* | -35.5%* | -41.0%* | -29.0%* | 73.0%* | i | KCNQ2 patch conf=i
COc1ccccc1N1CCN(C2CCCN(C(=O)CCc3ccccn3)C2)CC1 (configuration not stated) | 0.24 | i | · | · | · | · | ·
S=C(NC1CCCCCC1)NC1CCCC1 | 0.57 | i | · | · | · | · | ·
O=C(NCCCNC(=O)c1ccco1)c1ccc(Cl)cc1 | · | i | · | · | · | · | ·
COc1cccc(-c2cc3nc(-c4ccccc4)cc(N4CCCC(O)C4)n3n2)c1 (configuration not stated) | · | i | · | · | · | · | ·
Cc1cc(C)n(-c2nc(SCCN(C)C)c3c4c(sc3n2)CCCC4)n1 | -8.89 | -8.89* | -30.0%* | -31.0%* | i | i | i | KCNQ2 patch conf=i
O=C(NCc1n[nH]c(=S)n1-c1ccc(Cl)c(Cl)c1)c1ccco1 | 0.02 | i | · | · | · | · | ·
COc1ccc(C(CNC(=O)COc2ccccc2C)N2CCCC2)cc1 (configuration not stated) | · | i | · | · | · | · | ·
Cc1ccc(C(=O)N/C(=C\c2ccc(-c3ccc(Br)cc3)o2)C(=O)NCCCN(C)C)cc1 | -8.21 | -8.21* | -31.0%* | i | i | i | i | KCNQ2 patch conf=i
COc1cccc(Nc2nc(NCC3CCCO3)c3ccccc3n2)c1 (configuration not stated) | -10.1 | -10.1* | i | i | i | 17.5%* | i
N=c1c2c(-c3ccccc3)c(-c3ccccc3)n(Cc3ccco3)c2ncn1CCO | -7.04 | -7.04* | i | i | i | 37.0%* | i
CCc1cccc(C)c1N=Cc1c(O)c2ccccc2oc1=O | · | i | · | · | · | · | ·
CC(CC(=O)N1CCN(S(=O)(=O)c2ccc(Cl)cc2)CC1)n1cncn1 (configuration not stated) | 0.42 | i | · | · | · | · | ·
Cc1ccc(OCC(=O)Nc2ccccc2N2CCOCC2)c(C)c1 | -7.42 | -7.42* | i | i | i | 61.0%* | i
SMILES | KCNQ2 enhance | KCNQ2 inh | KCNQ2 block conf | KCNQ1 spec | CHO Tl ctr | Kir21 confirm | HEK293 ctr | others
Cc1cc(C)c(S(=O)(=O)NCCCn2ccnc2)cc1C | · | i | · | · | · | · | ·
COCCNC(=O)/C(C#N)=C/c1ccc(OC(=O)c2cccs2)c(OC)c1 | · | i | · | · | · | i | i
CC(C)CN(CC(C)C)C(=O)Cc1coc2ccc3ccccc3c12 | -8.44 | -8.44* | -31.0%* | -28.5%* | -20.5%* | i | i | KCNQ2 patch conf=+
CCOC(=O)C1C(=O)C=C(c2cccs2)CC1c1ccccc1 (configuration not stated) | · | i | · | · | · | · | ·
O=C(Nc1sc2c(c1C(=O)O)CCCCC2)c1ccccc1 | 1.28 | i | · | · | · | · | ·
CCOC(=O)N1CCC(NS(=O)(=O)c2ccc(NC(C)=O)c(Cl)c2)CC1 | 0.45 | i | · | · | · | · | ·
Cc1ccc(-n2ncc(C(=O)Nc3cc(Cl)cc(Cl)c3)c2C2CCNCC2)cc1C | · | i | · | · | · | i | i
O=C(NCc1ccccn1)c1ccc(OC2CCN(Cc3cccs3)CC2)cc1 | 0.02 | i | · | · | · | · | ·
OCCNC(=S)NCc1ccccc1 | · | i | · | · | · | · | ·
O=C(NC(Nc1nc2ccc([N+](=O)[O-])cc2s1)(C(F)(F)F)C(F)(F)F)c1cccnc1 | 1.26 | i | · | · | · | · | ·
Cc1ccc(C(=O)NCCCN2CCN(CCCNC(=O)c3ccc(C)cc3)CC2)cc1 | 0.16 | i | · | · | · | · | ·
Cc1ccc(C(C)C)c(OCC(=O)NCC(c2cccs2)N2CCOCC2)c1 (configuration not stated) | -8.42 | -8.42* | -38.5%* | i | i | 77.5%* | i | KCNQ2 patch conf=i
Cc1ccc(O)c(CCc2ccc(O)cc2)n1 | 0.18 | i | · | · | · | · | ·
CC1(C)C2C/C(=N\O)C(C)(/[N+]([O-])=C/c3cccc([N+](=O)[O-])c3)CC21 (configuration not stated) | · | i | · | · | · | · | ·
CCN1/C(=C/c2sc(-c3ccccc3C)c[n+]2C)Sc2ccccc21 | -7.01 | -7.01* | i | i | i | 23.5%* | i
O=C(O)/C=C/C(=O)N1CCN(c2cccc(Cl)c2)CC1 | 0.11 | i | · | · | · | i | i
CC(C)(C)Cc1nc2ccccc2n1CCc1ccccc1 | · | i | · | · | · | 53.0%* | i
CCN1C(=NCCc2ccccn2)N[C@@H](c2cccc(F)c2)C(C(=O)OC)=C1C | 0.23 | i | · | · | · | · | ·
COc1ccc(CNC(=O)c2ccc(CS(=O)(=O)c3ccc(Br)cc3)o2)cc1 | 0.03 | i | · | · | · | · | ·
c1ccc(Cc2nc3ccccc3n2Cc2ccccc2)cc1 | -8.06 | -8.06* | -46.0%* | -44.5%* | -36.5%* | 64.0%* | 77.0%* | KCNQ2 patch conf=i
CN1\C(=C/C=C/C=C/C=[N+](C)C)C(C)(C)c2ccccc21 | -9.69 | -9.69* | -48.0%* | -36.5%* | -35.5%* | 11.5%* | i | KCNQ2 patch conf=+
O=[N+]([O-])c1ccc(-c2csc(N3CCc4ccccc4C3)n2)cc1 | · | i | · | · | · | · | ·
O=C(NCCOc1ccc(F)cc1)C1CCC(=O)N(CCc2ccccn2)C1 (configuration not stated) | 0.08 | i | · | · | · | · | ·
C/C(CCc1ccc2c(c1)OCO2)=N\N=C1\NC(=O)CC(C(=O)Nc2ccccc2F)S1 (configuration not stated) | · | i | · | · | · | · | ·
